From PubChem
Mtb hypoxia inh: PubChem AID 1159583. M. tuberculosis hypoxia-regulated fluorescent reporter, fluorescence. fluorescence inhibition, % (concentration not given with the values). 300,000 compounds, 0.1% hits; in the data active = fluorescence inhibition mostly above about 23%, no sharp cut-off; inactive = mostly below about 17%
Mtb betalactam: beta-lactam sensitization of Mtb H37Rv, H37Rv. M. tuberculosis H37Rv growth with meropenem, percent inhibition. inhibition, % at 25 µM. 330,000 compounds, 0.27% hits; call rule not given here;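 also: growth measured after seven days incubation then overnight dye step; 0% = bacteria only wells and 100% = bacteria with antibiotic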
Sa ugtP lethal: growth inhibition of ugtP-null S. aureus, primary screen, RN4220 ugtP deletion, OD600; 330,000 compounds, 0.54% hits; growth inhibition, % (concentration not given with the values); 16 h; AID 1259309, 2017; in the data active = growth inhibition above about 68%;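 also: plate controls were untreated wells for no effect and antibiotic for full effect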
RN4220 kill: growth inhibition of S. aureus RN4220, primary screen, OD600 | 16 h | inhibition, % (concentration not given with the values) | 330,000 compounds, 0.33% hits | AID 1259311, 2017; in the data active = inhibition above about 85%;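 also: plate controls were untreated cells for no effect and reference antibiotic for full effect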
UGM FP inh: M. tuberculosis UGM enzyme inhibitors, primary screen, biochemical, fluorescence polarization, single point. UDP-galactopyranose mutase (Mycobacterium tuberculosis (strain ATCC 25618 / H37Rv)), …. purified UGM, fluorescence polarization probe displacement. inhibition, % at 10 µM. 320,000 compounds, 0.06% hits. AID 504406, 2011; in the data active = inhibition above about 10%, passing the limit was not always enough
Target sequence (P9WIQ1 whole entry, looked up): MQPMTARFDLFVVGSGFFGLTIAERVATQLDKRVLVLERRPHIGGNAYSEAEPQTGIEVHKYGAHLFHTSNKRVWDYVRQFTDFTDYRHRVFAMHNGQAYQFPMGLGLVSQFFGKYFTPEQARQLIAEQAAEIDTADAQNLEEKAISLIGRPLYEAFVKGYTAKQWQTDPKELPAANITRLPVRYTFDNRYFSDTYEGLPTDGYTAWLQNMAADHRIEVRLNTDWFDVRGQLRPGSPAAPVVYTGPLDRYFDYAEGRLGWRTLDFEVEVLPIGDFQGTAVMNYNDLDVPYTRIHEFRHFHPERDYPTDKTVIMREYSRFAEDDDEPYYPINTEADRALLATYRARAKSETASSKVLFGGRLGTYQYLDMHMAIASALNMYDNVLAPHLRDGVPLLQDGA
Rv3671c inh: Rv3671c serine protease inhibitors, primary screen, biochemical, fluorescence polarization, M. tuberculosis H37Rv; P9WHR9; inhibition, % at 5.96 µM; 320,000 compounds, 0.048% hits; in the data active = inhibition above about 38%;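 also: extracellular domain of Rv3671c used as enzyme; 0% = enzyme with DMSO and 100% = no enzyme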
Starred values were filed as active, the others as inactive; / = not tested or not shown. This is a sample that favours compounds with a hit; in the whole collection about 0.68% have one here.

SMILES | Mtb hypoxia inh | Mtb betalactam | Sa ugtP lethal | RN4220 kill | UGM FP inh | Rv3671c inh
COc1cccc(/C=C/C(=O)c2c(O)cc(C)oc2=O)c1O | 16 | 99 | 1 | 8 | -4 | 5
Cc1ccc(S(=O)(=O)N2[C@@H](c3ccc(C(C)(C)C)cc3)C(C(=O)O)=CC[C@H]2c2ccc(Cl)c(Cl)c2)cc1 | 4 | 5 | 95* | 100* | / | -22
O=C(COc1ccc(Cl)cc1)Nc1nnc(-c2ccc3c(c2)CCCC3)o1 | 0 | 49 | 96* | 100* | 5 | 3
CCCn1c2c(c(=N)c3c1CCC3)CCC2 | 8 | -3 | 9 | 3 | 0 | 4
O=C(CSc1ccccn1)Nc1nonc1[N+](=O)[O-] | / | 101 | 86* | 40 | 3 | -7
CCN(CC)c1ccc2cc(-c3nc4ccccc4[nH]3)c(=O)oc2c1 | -40 | 13 | -5 | 4 | 31* | -3
CC=C(C)C(=O)NCCN1C2=NCC(C(C)C)N2CC1Cc1ccc(OC)cc1 (stereo not given) | 13 | / | 4 | 4 | / | /
c1cc2c(cc1C1CCCCC1)c1c3n2CCCNC3CCC1 (stereo not given) | / | 100 | 87* | 89* | 0 | 0
O=c1c(C=NN2CCOCC2)c(O)n(-c2ccccc2)c(=S)n1-c1ccccc1 | 6 | / | -4 | 4 | / | /
COc1ccc2c(c1)C1C(CO2)C(c2ccccc2)[C@]2(C)C(=O)Nc3cc(OC)c(OC)cc3C(=O)N12 (stereo not given in full) | 0 | / | 15 | -4 | / | /
Cc1nc2ccccc2nc1N1CCCC1 | 15 | -4 | 5 | 5 | 0 | 3
O=C(CSc1nc2ccccc2[nH]1)Nc1nc(-c2cccc(Br)c2)cs1 | 1 | 13 | 99* | 99* | 1 | -188
COC(=O)c1cccc(C23CC4(C2)C(CN(Cc2ccc(C(F)(F)F)cc2)C4c2ccccc2)C3c2ccc(Cl)nc2)c1 (stereo not given) | -5 | / | 4 | 1 | / | /
CC1=CC(C)C(c2ccccc2)OC1=O (stereo not given) | -4 | / | -8 | 5 | / | /
CCCCCCC(C(C)O)n1cnc2c(N)ncnc21 (stereo not given) | 4 | / | 2 | 7 | / | /
O=C(O)Cn1cc(C=C2SC(=O)N(CC(=O)N3CCCCCC3)C2=O)c2ccccc21 | -1 | / | -2 | -3 | / | /
[O-][n+]1c2ccccc2[n+]([O-])c2cc(O)ccc21 | 42* | 60 | 17 | 25 | 3 | -2
CCCCCC1CCC(c2ccc(/C(N)=N/O)cc2)CC1 (stereo not given) | 3 | -6 | 100* | -5 | 0 | 8
O=C1OC(c2ccccc2)(c2ccc3cc(O)ccc3c2)c2ccccc21 (stereo not given) | 10 | / | 93* | -18 | / | /
COc1ccc(NC(=O)Nc2ccc3c(c2)C(=O)N(C(C)CO)CC(C)C(CN(C)S(C)(=O)=O)O3)cc1 (stereo not given) | 9 | / | 10 | 9 | / | /
CN(N=Cc1ccc(Cl)cc1)c1ncc(Cl)cc1C(F)(F)F | 8 | / | 98* | -11 | / | /
CC(NC(=S)Nc1ccc(OC(F)F)c(Cl)c1)C(C)(C)C (stereo not given) | 28* | 94 | 30 | 10 | -3 | -14
COc1ccc2sc(-c3ccc(SC)cc3)c(C=Cc3ccc(OC)c(OC)c3)c2c1 | -3 | / | 1 | -1 | / | /
CCOC(=O)C=CC1Cc2ccccc2CO1 (stereo not given) | 6 | / | 6 | 6 | / | /
O=c1[nH]c2ccc(S(=O)(=O)N3CCN(c4ccccc4F)CC3)cc2s1 | -5 | -5 | 101* | -12 | 1 | -5
O=C(NC(CO)C(O)c1ccc([N+](=O)[O-])cc1)C(Cl)Cl (stereo not given) | / | 98 | 96* | 89* | -1 | 1
COc1cc(C=CC(=O)O)cc(S(=O)(=O)Nc2ccccc2SC)c1OC | 4 | / | -5 | -1 | / | /
CCCCN(C(=O)c1oc2ccc(OCC)cc2c1C)c1c(N)n(CCCC)c(=O)[nH]c1=O | / | -5 | / | / | -1 | -6
CC1CCC2[C@@H](C)C(=O)OC3O[C@]4(C)CCC1C32OO4 (stereo not given in full) | 84* | 2 | -3 | 2 | -2 | 8
CC(C)NC(=O)N(C)CC1Oc2ccc(NC(=O)C3CCCCC3)cc2C(=O)N(C(C)CO)CC1C (stereo not given) | -9 | / | 0 | 1 | / | /
